Experimental data as given in PubChem BioAssay AID1159580 (chemical genetic matrix, 2015).
Out of some 5,500 compounds screened, about 2,000 (36%) were called active. About 18% were inconclusive and are not listed. Rule as the data show it: active = normalized growth mostly below about 0.91 (no sharp cut-off); inconclusive = no clear call, values can overlap the other calls; inactive = mostly above about 0.92. Some of the results follow.

Test: chemical genetic growth profiling, strain panel (AID 1159580);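 also: tested at 20 µM; growth read once vehicle control cultures reached saturation at 30 °C; 1 = growth at the plate median or of vehicle wells; lower values mean less growth of the strain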
Settings: growth OD

Measured: normalized growth

COc1ccccc1OCCNCC(O)COc1cccc2[nH]c3ccccc3c12 (stereo unspecified)
inactive: S. cerevisiae deletion strains, locus YKL009W, strain mrt4, active compounds read low 1.01 | S. cerevisiae deletion strains, locus YKL068W, active compounds read low 1.01 | S. cerevisiae deletion strains, locus YKL085W, strain MDH1 (second series), active compounds read low 1.01 | S. cerevisiae deletion strains, locus YKL085W, strain MDH1, active compounds read low 1.01 | S. cerevisiae deletion strains, locus YKL160W, strain elf1, active compounds read low 1.01 | S. cerevisiae deletion strains, locus YKL190W, strain CNB1, active compounds read low 0.997 | S. cerevisiae deletion strains, locus YKR001C, strain vps1, active compounds read low 1.05 | S. cerevisiae deletion strains, locus YKR026C, strain gcn3, active compounds read low 1.02 | S. cerevisiae deletion strains, locus YKR091W, strain srl3, active compounds read low 1.01 | S. cerevisiae deletion strains, locus YLL001W, strain dnm1, active compounds read low 1.01 | S. cerevisiae deletion strains, locus YLL026W, active compounds read low 1.02 | S. cerevisiae deletion strains, locus YLL041C, strain sdh2, active compounds read low 1.01 | S. cerevisiae deletion strains, locus YLR027C, strain aat2, active compounds read low 1.01 | S. cerevisiae deletion strains, locus YLR039C, strain RIC1, active compounds read low 1.09 | S. cerevisiae deletion strains, locus YLR058C, strain SHM2, active compounds read low 1 | S. cerevisiae deletion strains, locus YLR102C, strain apc9, active compounds read low 1 | S. cerevisiae deletion strains, locus YLR113W, strain HOG1, active compounds read low 0.987 | S. cerevisiae deletion strains, locus YLR221C, strain rsa3, active compounds read low 1.01 | S. cerevisiae deletion strains, locus YLR258W, strain gsy2, active compounds read low 1.02 | S. cerevisiae deletion strains, locus YLR262C, strain YPT6 (second series), active compounds read low 1.05 | S. cerevisiae deletion strains, locus YLR262C, strain YPT6, active compounds read low 1.06 | S. cerevisiae deletion strains, locus YLR268W, strain sec22, active compounds read low 1.01 | S. cerevisiae deletion strains, locus YLR320W, strain mms22, active compounds read low 1.02 | S. cerevisiae deletion strains, locus YLR330W, strain CHS5, active compounds read low 1.01 | S. cerevisiae deletion strains, locus YLR342W, strain FKS1 (second series), active compounds read low 0.993 | S. cerevisiae deletion strains, locus YLR342W, strain FKS1, active compounds read low 1.01 | S. cerevisiae deletion strains, locus YLR357W, strain rsc2, active compounds read low 1 | S. cerevisiae deletion strains, locus YLR370C, strain arc18, active compounds read low 1.01 | S. cerevisiae deletion strains, locus YLR371W, strain rom2, active compounds read low 1.01 | S. cerevisiae deletion strains, locus YLR384C, strain iki3, active compounds read low 1.03 | S. cerevisiae deletion strains, locus YLR418C, strain cdc73, active compounds read low 0.999 | S. cerevisiae deletion strains, locus YML016C, strain PPZ1, active compounds read low 1.01 | S. cerevisiae deletion strains, locus YML032C, strain rad52, active compounds read low 1.02 | S. cerevisiae deletion strains, locus YML120C, strain ndi1, active compounds read low 1.01 | S. cerevisiae deletion strains, locus YML124C, strain tub3, active compounds read low 1.02 | S. cerevisiae deletion strains, locus YMR058W, strain fet3, active compounds read low 1.03 | S. cerevisiae deletion strains, locus YMR078C, strain ctf18, active compounds read low 1.02 | S. cerevisiae deletion strains, locus YMR125W, strain sto1, active compounds read low 1.01 | S. cerevisiae deletion strains, locus YMR129W, active compounds read low 1.01 | S. cerevisiae deletion strains, locus YMR205C, strain PFK2, active compounds read low 1.04 | S. cerevisiae deletion strains, locus YMR223W, strain ubp8, active compounds read low 1 | S. cerevisiae deletion strains, locus YMR231W, strain pep5, active compounds read low 1.01 | S. cerevisiae deletion strains, locus YMR263W, strain SAP30, active compounds read low 0.979 | S. cerevisiae deletion strains, locus YMR307W, strain GAS1, active compounds read low 0.972 | S. cerevisiae deletion strains, locus YNL067W, strain RPL9B, active compounds read low 0.962 | S. cerevisiae deletion strains, locus YNL071W, strain lat1, active compounds read low 0.996 | S. cerevisiae deletion strains, locus YNL128W, strain TEP1, active compounds read low 1 | S. cerevisiae deletion strains, locus YNL153C, strain GIM3, active compounds read low 1 | S. cerevisiae deletion strains, locus YNL183C, strain NPR1, active compounds read low 0.962 | S. cerevisiae deletion strains, locus YNL209W, strain ssb2, active compounds read low 1.02 | S. cerevisiae deletion strains, locus YNL233W, strain BNI4, active compounds read low 1 | S. cerevisiae deletion strains, locus YNL248C, strain rpa49, active compounds read low 1.02 | S. cerevisiae deletion strains, locus YNL250W, strain rad50, active compounds read low 1 | S. cerevisiae deletion strains, locus YNL271C, strain bni1, active compounds read low 1.02 | S. cerevisiae deletion strains, locus YNL298W, strain CLA4, active compounds read low 1.03 | S. cerevisiae deletion strains, locus YNL307C, strain MCK1, active compounds read low 1.01 | S. cerevisiae deletion strains, locus YNL322C, strain KRE1 (second series), active compounds read low 0.989 | S. cerevisiae deletion strains, locus YNL322C, strain KRE1, active compounds read low 1 | S. cerevisiae deletion strains, locus YNR049C, strain mso1, active compounds read low 1.01 | S. cerevisiae deletion strains, locus YNR052C, strain pop2, active compounds read low 1.01 | S. cerevisiae deletion strains, locus YOL006C, strain TOP1, active compounds read low 1 | S. cerevisiae deletion strains, locus YOL012C, strain htz1 0.91 | S. cerevisiae deletion strains, locus YOL147C, strain pex11, active compounds read low 1.01 | S. cerevisiae deletion strains, locus YOR001W, strain rrp6, active compounds read low 1.01 | S. cerevisiae deletion strains, locus YOR061W, strain CKA2, active compounds read low 1.01 | S. cerevisiae deletion strains, locus YOR069W, strain VPS5, active compounds read low 0.997 | S. cerevisiae deletion strains, locus YOR070C, strain gyp1, active compounds read low 1 | S. cerevisiae deletion strains, locus YOR080W, strain dia2, active compounds read low 1 | S. cerevisiae deletion strains, locus YOR083W, strain WHI5, active compounds read low 1 | S. cerevisiae deletion strains, locus YOR106W, strain vam3, active compounds read low 1.02 | S. cerevisiae deletion strains, locus YOR136W, strain idh2, active compounds read low 1.02 | S. cerevisiae deletion strains, locus YOR144C, strain elg1, active compounds read low 1.02 | S. cerevisiae deletion strains, locus YOR184W, strain ser1, active compounds read low 0.999 | S. cerevisiae deletion strains, locus YOR231W, strain MKK1, active compounds read low 0.999 | S. cerevisiae deletion strains, locus YOR265W, strain rbl2, active compounds read low 0.996 | S. cerevisiae deletion strains, locus YOR270C, strain vph1, active compounds read low 1.03 | S. cerevisiae deletion strains, locus YOR290C, strain snf2, active compounds read low 1.01 | S. cerevisiae deletion strains, locus YOR316C, strain cot1, active compounds read low 1.02 | S. cerevisiae deletion strains, locus YPL051W, strain arl3, active compounds read low 1.01 | S. cerevisiae deletion strains, locus YPL055C, strain LGE1, active compounds read low 1.01 | S. cerevisiae deletion strains, locus YPL078C, strain atp4, active compounds read low 1.03 | S. cerevisiae deletion strains, locus YPL106C, strain sse1, active compounds read low 1.02 | S. cerevisiae deletion strains, locus YPL240C, strain hsp82, active compounds read low 1.01 | S. cerevisiae deletion strains, locus YPL241C, strain CIN2, active compounds read low 0.996 | S. cerevisiae deletion strains, locus YPL256C, strain CLN2, active compounds read low 0.994 | S. cerevisiae deletion strains, locus YPR119W, strain clb2, active compounds read low 1.02 | S. cerevisiae deletion strains, locus YPR141C, strain kar3, active compounds read low 1.03 | S. cerevisiae deletion strains, locus YPR163C, strain tif3, active compounds read low 1.02 | S. cerevisiae deletion strains, locus YPR167C, strain met16, active compounds read low 1.02 | S. cerevisiae deletion strains, strain wtn01, active compounds read low 1.01 | S. cerevisiae strains, strain wild type, active compounds read low 0.984
